High-throughput results: PubChem, National Center for Advancing Translational Sciences (NCATS)
An excerpt weighted towards active compounds, which were near 9% of everything screened.
PLK1 PBD inh – qHTS for Inhibitors of PLK1-PDB (polo-like kinase 1 - polo-box domain): Primary Screen | Serine/threonine-protein kinase PLK1 (Homo sapiens), P53350 | Plk1 PBD binding of FITC phosphopeptide, fluorescence polarization | Potency, µM, for the others: max response, negative = inhibition, usual class: inhibitors | 360,000 tested, 2.8% active | AID 720504, 2013; note: series mostly up to about 57 µM; % is set by controls: 0 for no effect and ±100 for the full control effect; nearly all actives have a fitted effect of over 65% in size
BAZ2B inh – qHTS Assay for Inhibitors of BAZ2B. Bromodomain adjacent to zinc finger domain protein 2B (Homo sapiens), Q9UIF8. AlphaScreen BAZ2B-H3K14Ac peptide displacement. Potency, µM (highest dose often 114 µM), without a hit: at the highest dose activity change, negative = inhibition, actives largely listed as inhibitors. 360,000 tested, 4.4% active. AID 504333, 2011; note: % is set by controls: 0 for no effect and ±100 for the full control effect; nearly all actives have a fitted effect of over 60% in size
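BAZ2B 50 nM plus b-H3(5-23)K14Ac 50 nM, PBS pH 7.4/0.01% Tween-20, 30 min RT; compound added (max 110 uM), 30 min RT; streptavidin donor/Ni-chelate acceptor beads 10 ug/mL final, 20 min dark; AlphaScreen read.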
JMJD2A Tudor – qHTS Assay for Inhibitors of JMJD2A-Tudor Domain; Lysine-specific demethylase 4A (Homo sapiens), O75164; 390,000 tested, 4.4% active; AlphaScreen JMJD2A-Tudor / H3K4me3 peptide binding; Potency, µM (doses to about 114 µM), for the others: at the top dose activity change, negative = inhibition, usual class: inhibitors; note: % is set by controls: 0 for no effect and ±100 for the full control effect; nearly all actives have a fitted effect of over 50% in size
HP1b chromo inh – HTS for Inhibitors of HP1-beta Chromodomain Interactions with Methylated Histone Tails | Potency, µM (series often up to 114 µM), inactives show at the highest dose activity change, negative = inhibition, hits mostly inhibitors | AlphaScreen HP1-beta / biotin-H3K9me3 peptide binding | Chromobox protein homolog 1 (Homo sapiens), P83916 | AID 540317, 2011 | 390,000 tested, 0.56% active; note: nearly all actives have a fitted effect of over 70% in size
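AlphaScreen: HP1-beta (50 nM) preformed 30 min with biotin-H3(1-18)K9me3 peptide (50 nM) in PBS pH 7.4, 0.01% Tween-20. Compound added for 30 min at RT, then streptavidin donor/nickel chelate acceptor beads (10 ug/mL) for 30 min.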
G9a inh – qHTS Assay for Inhibitors of Histone Lysine Methyltransferase G9a; Histone-lysine N-methyltransferase EHMT2 (Homo sapiens), Q96KQ7; G9a H3K9 monomethylation, AlphaScreen, 2 h; Potency, µM (top dose mostly 102 µM), for the others: at the top dose activity, negative = inhibition, usual class: inhibitors; 350,000 tested, 8.8% active; AID 504332, 2011; note: % is set by controls: 0 for no effect and ±100 for the full control effect; nearly all actives have a fitted effect of over 75% in size
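Methyltransferase reactions run at room temperature for 2 h (20 nM enzyme, 500 nM biotin-H3K9 peptide, 20 uM SAM) after a 15 min compound preincubation; product detected by AlphaScreen beads and anti-H3K9me1 antibody.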
12-LOX inh – Primary qHTS assay for inhibitors of human arachidonate 12S-lipoxygenase (ALOX12): Round 2; purified 12hLO, xylenol orange hydroperoxide absorbance; Potency, µM (series often up to 108 µM), inactives show top-dose activity change, negative = inhibition, usual class: inhibitors; 580,000 tested, 1.1% active; AID 1671190, 2021; note: % is set by controls: 0 for no effect and ±100 for the full control effect
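Purified human 12hLO at 150 nM in 25 mM Hepes, 0.01% Triton X-100, pH 7.0, preincubated 15 min at room temperature with compound. Reaction started with 40 uM arachidonic acid, 30 min at room temperature. Hydroperoxide measured by Fe-xylenol orange, 573/405 nm absorbance ratio.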
* marks the source's active call; other numbers are inactive results; ? = inconclusive; . = no result shown; [ ] = another dose, or the depositor's remark. Calls come from the whole dose curve; as a rule, active = well fitted curve in the direction sought with a large enough effect; inconclusive = small, poorly fitted or top-dose-only effect, or another doubt; inactive = no such curve, though single readings can be large; an effect the other way counts as inactive or inconclusive. Potency is the fitted concentration of half-maximal effect.

SMILES	PLK1 PBD inh	BAZ2B inh	JMJD2A Tudor	HP1b chromo inh	G9a inh	12-LOX inh
CCCCN1CCN(C(=O)c2cc(-c3ccncc3)nc3c(C)cccc23)CC1	.	.	.	.	.	8%
COc1ccc(OC)c(NC(=O)CSc2nnnn2-c2ccc3c(c2)OCO3)c1	-4%	10%	-12%	12%	0%[59 µM]	6%
CCOC(=O)N1CCc2c(sc(NCc3cc(OC)c(OC)cc3OC)c2C(=O)Nc2ccc(OCC)cc2)C1	.	?	11µM*	?	3.2µM*	1%
Nc1cc(=O)[nH]c(SCC(=O)Nc2ccccc2Sc2ccc(Cl)cc2)n1	-18%	-18%	-16%	18%	9%	-12%
CCc1nnc(NC(=O)c2ccc(S(=O)(=O)N(C)c3ccccc3)cc2)o1	30µM*	.	25µM*	6%	-19%	1%
CCOC(=O)c1c(C)[nH]c(C)c1C(=O)CSc1nncs1	-21%	-15%	-5%[11.4 µM]	-5%	-2%	6%
CC(C)(C)NC(=O)NC(=O)CSc1nc2ccccc2[nH]1	.	.	.	.	.	21%
S=c1[nH]nc([C@@H]2C[C@H]2c2ccccc2)n1-c1ccccc1Cl	0%	-23%	?	44%	5µM*	-6%
CCOC(=O)C1=C(CN2CCN(CC)CC2)NC(=O)NC1c1ccc(Cl)cc1 (stereo not drawn)	.	.	-2%	39%	-24%[59 µM]	-29%
COc1cc(C2CC(=O)NC(SCC(=O)Nc3ccccc3C)=C2C#N)ccc1O (stereo not drawn)	-8%	-6%	-9%	26%	-4%[59 µM]	?
CCCC12CN3CC(CCC)(CN(C1)C3c1ccco1)C2=O (stereo not drawn)	0%	-17%	-15%	-4%	.	?
O=C1CCc2cc(S(=O)(=O)Nc3ccc(Cl)c(Cl)c3)c(F)cc2N1	.	.	-29%	.	.	.
O=C(c1ccc(S(=O)(=O)N2CCC(c3nc4ccccc4s3)CC2)cc1)N1CCOCC1	-1%	5%	-15%	6%	40µM*	-2%
CC(=O)c1ccc(S(=O)(=O)Nc2ccc(-c3ccc4nnc(C)n4n3)cc2)cc1	-16%	71µM*	-35%	15%	-35%	-13%
CCOCCCN1CN(Cc2ccco2)CNC1=S	?	-25%	-8%	-8%	16µM*	-26%
COc1ccc(NS(=O)(=O)c2cc(NC(=O)c3ccc(=O)[nH]c3)ccc2N2CCCC2)cc1	-6%	40µM*	?	-14%	.	0%
COC(=O)[C@@]1(Cc2ccc(F)cc2)[C@H]2c3cc(C(=O)N(C)C)n(Cc4ccccc4)c3C[C@H]2CN1C(=O)c1ccccc1	-10%	?	?	-15%	?	-5%
CCOC(=O)c1c(-c2cccs2)csc1N	?	-38%	-35%	?	50µM*	45µM*
Cc1ccc(-c2cc[n+](Cc3ccccc3)cc2)cc1	19µM*	-17%	?	-8%	-1%	-14%
CCOC(=O)c1c(NC(=O)c2ccncc2)sc(C)c1C	?	-8%	-21%	19%	16µM*	?
CCn1c(C)cc(/C=C2/NC(=O)N(Cc3ccccc3F)C2=O)c1C	-16%	-36%	?	17%	-21%	?
Cc1ccc(S(=O)(=O)Nc2nc(C)c(C(=O)Nc3ccccc3)s2)cc1	-4%	-27%	-8%	29%	?	?
C[n+]1cc(-c2ccccc2)n2c1CCCCC2	-2%	45µM*	-23%	20%	71µM*	.
Cn1cc(CN2C[C@@H](F)[C@@H](OCc3nc4ccc(C(F)(F)F)cc4[nH]3)C2)cn1	.	.	.	.	.	16%[176 µM]
Cc1ccc(S(=O)(=O)n2ccc3c(OCCOCCSCC(NC(=O)OC(C)(C)C)C(=O)O)cccc32)cc1 (stereo not drawn)	-24%	50µM*	-33%	-8%	-9%[12.7 µM]	-10%
